According to the supplement of paper PMC11732987, “Enantioselective OTUD7B fragment discovery through chemoproteomics screening and high-throughput optimisation” (Communications Chemistry, 2025):

Tests used:
Test in all cases: log2 ratio of Biotin-Ahx-Ub-VS probe labelling (fragment/DMSO); higher = less target engagement (more negative = stronger competition), active = hit call of the paper (q ≤ 0.05, log2 ratio ≤ -1)
Details in all cases: compound concentration: 200 uM; treatment time: 3 h
USP19 = target: T1, USP19 (UniProt O94966)
T1 sequence (whole entry): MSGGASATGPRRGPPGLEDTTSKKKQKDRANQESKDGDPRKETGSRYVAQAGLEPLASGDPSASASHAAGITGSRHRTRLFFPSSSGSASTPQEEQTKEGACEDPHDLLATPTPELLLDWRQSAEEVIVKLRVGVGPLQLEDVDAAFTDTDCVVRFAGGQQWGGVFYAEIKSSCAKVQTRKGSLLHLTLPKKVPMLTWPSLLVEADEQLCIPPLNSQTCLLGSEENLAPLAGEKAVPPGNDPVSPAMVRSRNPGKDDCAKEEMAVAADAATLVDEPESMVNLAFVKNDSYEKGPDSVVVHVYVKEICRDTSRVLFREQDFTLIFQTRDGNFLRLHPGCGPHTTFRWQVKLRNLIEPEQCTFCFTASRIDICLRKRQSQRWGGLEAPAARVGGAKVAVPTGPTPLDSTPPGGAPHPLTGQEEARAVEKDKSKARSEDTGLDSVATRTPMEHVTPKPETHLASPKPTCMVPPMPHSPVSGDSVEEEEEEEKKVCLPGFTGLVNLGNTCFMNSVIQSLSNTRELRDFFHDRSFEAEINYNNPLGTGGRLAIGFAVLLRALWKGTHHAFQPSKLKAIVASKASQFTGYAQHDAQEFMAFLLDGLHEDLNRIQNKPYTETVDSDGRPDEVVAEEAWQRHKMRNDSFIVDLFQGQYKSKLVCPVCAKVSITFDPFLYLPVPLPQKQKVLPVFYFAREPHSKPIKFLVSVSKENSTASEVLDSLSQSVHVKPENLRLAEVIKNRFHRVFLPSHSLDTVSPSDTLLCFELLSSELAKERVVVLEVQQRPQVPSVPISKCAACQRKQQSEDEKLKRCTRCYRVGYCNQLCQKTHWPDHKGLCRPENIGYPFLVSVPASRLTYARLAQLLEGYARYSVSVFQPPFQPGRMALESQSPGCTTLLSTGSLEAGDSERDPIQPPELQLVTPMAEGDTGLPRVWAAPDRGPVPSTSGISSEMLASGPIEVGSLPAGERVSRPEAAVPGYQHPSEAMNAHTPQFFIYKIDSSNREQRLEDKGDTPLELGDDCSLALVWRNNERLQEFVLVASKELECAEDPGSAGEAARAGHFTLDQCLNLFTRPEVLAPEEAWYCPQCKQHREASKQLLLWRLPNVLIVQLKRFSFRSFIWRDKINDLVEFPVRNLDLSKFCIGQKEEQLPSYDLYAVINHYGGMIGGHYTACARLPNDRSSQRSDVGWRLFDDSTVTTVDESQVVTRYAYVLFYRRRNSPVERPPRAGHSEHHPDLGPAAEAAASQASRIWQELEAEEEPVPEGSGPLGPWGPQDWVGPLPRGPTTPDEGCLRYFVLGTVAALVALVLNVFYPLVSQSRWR
In short: (§1)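 Fragment (200 µM) or vehicle was incubated for 3 h with triplicate HEK293T lysate samples of 495 µg, which were then treated with Biotin-Ahx-Ub-VS at 0.5 µM final for 1 h. Labelled DUBs were enriched on NeutrAvidin, digested with LysC and trypsin, and analysed by diaPASEF LC-MS/MS. Values are average log2 fragment/vehicle ratios from an unpaired t-test on global-median-normalised Spectronaut label-free quantities, using proteins with ≥2 unique peptides.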

USP22 = target: T2, USP22 (UniProt Q9UPT9)
T2 sequence (whole entry): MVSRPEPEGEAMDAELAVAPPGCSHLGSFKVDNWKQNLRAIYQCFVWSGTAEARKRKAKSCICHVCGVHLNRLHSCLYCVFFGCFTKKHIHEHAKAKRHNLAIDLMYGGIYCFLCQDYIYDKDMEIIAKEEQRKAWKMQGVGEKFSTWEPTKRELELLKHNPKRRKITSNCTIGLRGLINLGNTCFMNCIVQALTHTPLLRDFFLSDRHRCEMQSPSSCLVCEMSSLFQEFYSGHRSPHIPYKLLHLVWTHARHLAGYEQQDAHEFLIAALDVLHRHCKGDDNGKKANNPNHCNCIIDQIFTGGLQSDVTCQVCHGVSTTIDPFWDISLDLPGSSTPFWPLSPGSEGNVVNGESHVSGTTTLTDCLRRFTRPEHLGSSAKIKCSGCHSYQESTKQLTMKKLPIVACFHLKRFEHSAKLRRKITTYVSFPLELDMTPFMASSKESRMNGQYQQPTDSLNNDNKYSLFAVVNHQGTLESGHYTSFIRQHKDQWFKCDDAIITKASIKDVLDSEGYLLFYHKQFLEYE
In short: as §1

USP24 = USP24 (UniProt Q9UPU5)
In short: as §1

USP25 = target: T3, USP25 (UniProt Q9UHP3)
T3 sequence (whole entry): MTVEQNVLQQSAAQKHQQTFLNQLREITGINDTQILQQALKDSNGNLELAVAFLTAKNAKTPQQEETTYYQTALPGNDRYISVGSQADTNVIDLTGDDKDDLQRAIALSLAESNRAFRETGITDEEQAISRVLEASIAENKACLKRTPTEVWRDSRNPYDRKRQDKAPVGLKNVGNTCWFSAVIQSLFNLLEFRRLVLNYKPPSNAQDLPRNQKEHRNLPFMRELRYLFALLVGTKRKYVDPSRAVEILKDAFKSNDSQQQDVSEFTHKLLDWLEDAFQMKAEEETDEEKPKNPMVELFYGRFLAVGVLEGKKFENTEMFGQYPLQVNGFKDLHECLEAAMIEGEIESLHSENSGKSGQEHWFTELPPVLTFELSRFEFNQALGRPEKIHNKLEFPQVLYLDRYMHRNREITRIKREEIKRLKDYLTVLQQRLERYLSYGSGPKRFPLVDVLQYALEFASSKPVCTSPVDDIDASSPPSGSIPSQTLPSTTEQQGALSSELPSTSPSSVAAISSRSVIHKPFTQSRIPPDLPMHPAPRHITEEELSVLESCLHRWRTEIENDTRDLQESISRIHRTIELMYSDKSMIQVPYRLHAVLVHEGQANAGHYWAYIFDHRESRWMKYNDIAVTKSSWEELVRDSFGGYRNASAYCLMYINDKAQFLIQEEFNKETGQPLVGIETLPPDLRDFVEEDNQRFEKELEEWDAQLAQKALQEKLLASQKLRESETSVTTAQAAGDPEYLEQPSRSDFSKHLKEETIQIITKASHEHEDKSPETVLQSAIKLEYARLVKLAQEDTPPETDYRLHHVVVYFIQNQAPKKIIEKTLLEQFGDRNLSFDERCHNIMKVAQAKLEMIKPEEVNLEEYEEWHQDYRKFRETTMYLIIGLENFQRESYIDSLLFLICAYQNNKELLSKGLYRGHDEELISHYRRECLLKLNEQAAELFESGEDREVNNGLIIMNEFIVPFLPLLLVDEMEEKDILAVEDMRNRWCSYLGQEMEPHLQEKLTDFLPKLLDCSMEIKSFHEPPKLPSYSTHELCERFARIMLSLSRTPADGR
In short: as §1

USP28 = target: T4, USP28 (UniProt Q96RU2)
T4 sequence (whole entry): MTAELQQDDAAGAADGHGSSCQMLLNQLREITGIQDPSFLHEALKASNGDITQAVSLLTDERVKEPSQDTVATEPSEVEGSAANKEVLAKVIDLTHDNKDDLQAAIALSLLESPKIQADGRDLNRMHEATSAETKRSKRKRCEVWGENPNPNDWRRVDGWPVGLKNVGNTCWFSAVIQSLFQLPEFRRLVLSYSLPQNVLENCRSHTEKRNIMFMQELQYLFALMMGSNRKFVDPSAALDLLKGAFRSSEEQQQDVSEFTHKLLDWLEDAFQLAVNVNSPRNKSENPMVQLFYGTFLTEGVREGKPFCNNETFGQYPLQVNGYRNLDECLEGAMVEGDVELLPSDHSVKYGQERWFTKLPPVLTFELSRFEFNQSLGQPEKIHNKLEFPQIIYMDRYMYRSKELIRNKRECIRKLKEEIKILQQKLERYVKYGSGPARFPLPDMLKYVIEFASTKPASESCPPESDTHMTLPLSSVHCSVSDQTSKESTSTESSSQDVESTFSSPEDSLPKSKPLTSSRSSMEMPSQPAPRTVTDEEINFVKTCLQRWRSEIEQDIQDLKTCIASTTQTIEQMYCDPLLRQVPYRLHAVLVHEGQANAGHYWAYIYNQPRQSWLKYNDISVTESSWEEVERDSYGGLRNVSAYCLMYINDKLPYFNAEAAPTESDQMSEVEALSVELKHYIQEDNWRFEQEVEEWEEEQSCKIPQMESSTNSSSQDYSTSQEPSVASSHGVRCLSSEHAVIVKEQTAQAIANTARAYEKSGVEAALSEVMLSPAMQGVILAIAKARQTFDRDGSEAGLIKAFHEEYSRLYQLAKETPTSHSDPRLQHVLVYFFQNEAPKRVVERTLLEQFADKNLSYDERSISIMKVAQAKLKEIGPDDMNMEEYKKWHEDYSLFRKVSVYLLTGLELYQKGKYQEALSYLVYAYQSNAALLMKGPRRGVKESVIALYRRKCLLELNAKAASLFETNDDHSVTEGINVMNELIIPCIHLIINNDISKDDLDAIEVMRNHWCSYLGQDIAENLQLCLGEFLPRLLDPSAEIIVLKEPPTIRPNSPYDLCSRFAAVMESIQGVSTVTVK
In short: as §1

Measured: log2 ratio of Biotin-Ahx-Ub-VS probe labelling

Sequence of USP24 (Q9UPU5 whole entry): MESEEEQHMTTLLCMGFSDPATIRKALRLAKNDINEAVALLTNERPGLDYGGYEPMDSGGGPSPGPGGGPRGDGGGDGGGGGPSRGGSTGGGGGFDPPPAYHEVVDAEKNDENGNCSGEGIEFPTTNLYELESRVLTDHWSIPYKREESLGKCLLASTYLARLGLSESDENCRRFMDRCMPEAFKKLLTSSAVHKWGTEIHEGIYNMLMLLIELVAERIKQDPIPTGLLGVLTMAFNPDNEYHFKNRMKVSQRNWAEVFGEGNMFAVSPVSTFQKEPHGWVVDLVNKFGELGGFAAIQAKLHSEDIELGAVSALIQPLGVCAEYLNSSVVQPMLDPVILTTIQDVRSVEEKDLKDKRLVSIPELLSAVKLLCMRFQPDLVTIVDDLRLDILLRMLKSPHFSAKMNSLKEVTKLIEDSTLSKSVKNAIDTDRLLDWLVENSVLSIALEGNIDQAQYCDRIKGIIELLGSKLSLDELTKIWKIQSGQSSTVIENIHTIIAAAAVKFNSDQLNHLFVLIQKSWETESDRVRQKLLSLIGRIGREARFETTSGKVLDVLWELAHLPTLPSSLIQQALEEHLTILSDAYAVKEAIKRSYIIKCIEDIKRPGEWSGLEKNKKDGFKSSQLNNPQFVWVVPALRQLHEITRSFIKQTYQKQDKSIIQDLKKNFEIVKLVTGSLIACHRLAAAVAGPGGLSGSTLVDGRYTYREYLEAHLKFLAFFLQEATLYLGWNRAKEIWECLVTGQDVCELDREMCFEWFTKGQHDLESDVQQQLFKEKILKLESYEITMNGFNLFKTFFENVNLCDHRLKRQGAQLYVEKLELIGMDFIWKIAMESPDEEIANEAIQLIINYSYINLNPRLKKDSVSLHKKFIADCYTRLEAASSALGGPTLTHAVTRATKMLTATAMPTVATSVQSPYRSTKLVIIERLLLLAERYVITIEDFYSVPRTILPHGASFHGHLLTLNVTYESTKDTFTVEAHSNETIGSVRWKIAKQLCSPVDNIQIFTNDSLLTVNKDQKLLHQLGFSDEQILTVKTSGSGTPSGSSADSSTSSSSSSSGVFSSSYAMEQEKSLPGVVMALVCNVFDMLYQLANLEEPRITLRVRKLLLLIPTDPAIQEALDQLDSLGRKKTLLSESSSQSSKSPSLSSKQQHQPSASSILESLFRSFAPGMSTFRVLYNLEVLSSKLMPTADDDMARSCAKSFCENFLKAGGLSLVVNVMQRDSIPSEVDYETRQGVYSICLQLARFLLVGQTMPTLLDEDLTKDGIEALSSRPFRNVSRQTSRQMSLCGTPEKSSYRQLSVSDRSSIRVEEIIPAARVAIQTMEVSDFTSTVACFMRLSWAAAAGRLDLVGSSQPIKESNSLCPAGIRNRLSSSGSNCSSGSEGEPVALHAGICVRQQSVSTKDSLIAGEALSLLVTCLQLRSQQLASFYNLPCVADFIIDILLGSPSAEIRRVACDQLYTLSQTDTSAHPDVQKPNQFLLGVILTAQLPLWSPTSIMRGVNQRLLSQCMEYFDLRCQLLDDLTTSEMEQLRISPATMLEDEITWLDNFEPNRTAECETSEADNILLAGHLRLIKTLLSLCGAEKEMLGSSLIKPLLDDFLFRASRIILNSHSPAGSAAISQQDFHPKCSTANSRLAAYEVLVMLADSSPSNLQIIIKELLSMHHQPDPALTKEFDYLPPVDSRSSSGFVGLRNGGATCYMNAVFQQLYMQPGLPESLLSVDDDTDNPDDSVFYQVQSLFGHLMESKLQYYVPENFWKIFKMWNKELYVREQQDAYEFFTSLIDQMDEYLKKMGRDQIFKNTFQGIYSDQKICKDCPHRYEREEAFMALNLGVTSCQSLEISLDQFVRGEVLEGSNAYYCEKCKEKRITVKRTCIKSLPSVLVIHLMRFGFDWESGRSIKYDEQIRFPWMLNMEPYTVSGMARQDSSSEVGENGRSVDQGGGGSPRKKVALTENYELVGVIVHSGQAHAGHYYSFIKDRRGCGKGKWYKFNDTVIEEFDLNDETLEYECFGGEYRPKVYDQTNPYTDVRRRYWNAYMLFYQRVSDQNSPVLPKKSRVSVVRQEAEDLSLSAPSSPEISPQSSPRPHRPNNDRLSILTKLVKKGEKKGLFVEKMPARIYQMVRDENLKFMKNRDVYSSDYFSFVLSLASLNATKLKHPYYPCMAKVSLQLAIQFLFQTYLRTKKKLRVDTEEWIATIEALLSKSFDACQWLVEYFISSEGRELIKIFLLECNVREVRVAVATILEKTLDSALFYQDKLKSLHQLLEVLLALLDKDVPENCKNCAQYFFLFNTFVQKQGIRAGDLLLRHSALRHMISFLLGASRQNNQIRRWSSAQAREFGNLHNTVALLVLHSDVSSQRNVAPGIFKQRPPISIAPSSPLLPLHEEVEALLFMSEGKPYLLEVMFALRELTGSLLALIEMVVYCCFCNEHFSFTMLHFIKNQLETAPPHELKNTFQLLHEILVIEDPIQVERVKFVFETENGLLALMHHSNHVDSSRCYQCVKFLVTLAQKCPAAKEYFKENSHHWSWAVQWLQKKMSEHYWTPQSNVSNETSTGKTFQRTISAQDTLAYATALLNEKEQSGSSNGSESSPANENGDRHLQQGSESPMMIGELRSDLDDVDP

CN1c2ccccc2C(NC(=O)CCl)CS1(=O)=O (stereo not given)
inactive: USP19 -0.159 | USP22 -0.303 | USP24 -0.201 | USP25 -0.52 | USP28 -0.788
